Target: COPS5 (UniProt Q92905)
Assay: log2 ratio of Biotin-Ahx-Ub-VS probe labelling (fragment/DMSO); higher = less target engagement (more negative = stronger competition), active = hit call of the paper (q ≤ 0.05, log2 ratio ≤ -1)
Conditions: compound concentration: 200 uM; treatment time: 3 h
Method: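 Competitive ABPP in HEK293T cell lysate. Lysates were treated with each chloroacetamide fragment at 200 µM for 3 h, then with Biotin-Ahx-Ub-VS (0.5 µM, 1 h), NeutrAvidin-enriched and analysed by diaPASEF LC-MS/MS. Protein LFQ was median-normalised; average log2 ratio is fragment/DMSO from an unpaired t-test (n=3 treated, n=44 DMSO). Hits: q ≤ 0.05, log2 ratio ≤ -1, unique peptides ≥ 2.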

Chain of COPS5 (Q92905 whole entry, looked up, the tested form may be a part): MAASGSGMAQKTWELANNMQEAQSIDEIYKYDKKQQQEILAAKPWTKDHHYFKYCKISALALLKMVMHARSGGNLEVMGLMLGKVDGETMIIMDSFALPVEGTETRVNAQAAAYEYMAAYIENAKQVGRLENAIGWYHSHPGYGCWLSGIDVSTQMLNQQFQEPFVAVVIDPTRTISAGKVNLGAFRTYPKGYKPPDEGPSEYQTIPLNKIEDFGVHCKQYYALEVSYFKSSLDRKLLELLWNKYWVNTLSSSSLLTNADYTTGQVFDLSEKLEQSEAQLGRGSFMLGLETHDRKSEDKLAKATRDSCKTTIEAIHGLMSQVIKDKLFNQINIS

log2 ratio of Biotin-Ahx-Ub-VS probe labelling, inactive:
Cc1cccc(N2CCC(NC(=O)CCl)C2=O)c1 (configuration not stated) -0.0421, O=C(CCl)NCc1ccc2c(c1)OCO2 0.119, Cc1cccc(C(CNC(=O)CCl)N2CCOCC2)c1.Cl (configuration not stated) 0.0369, O=C(CCl)N1CCCN(C(=O)c2ccc(Cl)cc2)CC1 0.0384, CCc1c[nH]c(CNC(=O)CCl)n1.Cl -0.182, O=C(CCl)NC(Cn1ccccc1=O)c1ccccc1 (configuration not stated) 0.168, N#Cc1ccc(Cl)cc1NC(=O)CCl 0.289
